This is an account of results in PubChem BioAssay (NCI).

This is part of a sample that, as a whole, favours compounds with a hit. Of some 83,000 tested, about 20% had one in any assay.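 A percent growth of 40 corresponds to 60% growth inhibition; 0 means no net growth; -100 means all cells died. Active threshold: below 10.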 A number with no mark means an inactive call. Active and inactive are the calls of the source.

Test in all cases: NCI-60 one-dose screen, 48 h (100 = growth as untreated, 0 = no growth, -100 = all killed)
What all share (conditions): 10 µM unless noted

Assay [1] deals with HCT-15 colon.
Assay [2] has as its system HT29 colon.
Assay [3] deals with SNB-19 CNS.
In assay [4] the test system is U251 CNS.
Assay [5] concerns PC-3 prostate.
Assay [6] has as its system SK-MEL-5 melanoma.
Assay [7] concerns UACC-62 melanoma.
Assay [8] deals with SK-MEL-28 melanoma.
Assay [9] has as its system SK-MEL-2 melanoma.
The subject of assay [10] is EKVX NSCLC.
For assay [11], the system named is SN12C renal.
In assay [12] the test system is UO-31 renal.
Assay [13] has as its system TK-10 renal.
The subject of assay [14] is ACHN renal.
Assay [15] has as its system CAKI-1 renal.
Assay [16] has as its system CCRF-CEM leukemia.
For assay [17], the system named is MOLT-4 leukemia.
For assay [18], the system named is SNB-75 CNS.
Assay [19] relates to LOX IMVI melanoma.
In assay [20] the test system is A498 renal.

Consider `O=S(=O)(Nc1ccc(I)cc1Cl)c1ccc(-c2cnc(C3CC3)o2)cc1`, for which the growth was 30.7% in assay [1]; 15.9% in assay [2]; 45.9% in [3]; 35.2% in [4]; 34% in [5]; 40.2% in [6]. In addition, the growth is 39% in assay [7]; 53.8% in assay [8]; 71.6% in assay [9]; 54.2% in [10]; 42.5% in assay [11]; 50.9% in assay [12]. In addition, the growth in [13] is 89.3%; in assay [14], 49.2%; in assay [15], 39.1%; in [16], 25.2%; in [17], 45%.

On to `CNC(=O)c1c(NC(=O)c2ccccc2C(F)(F)F)sc2c1CCC(=O)C2`, for which the growth in assay [2] was 26.5%; in assay [18], 93.1%; in [3], 41.1%; in assay [4], 24.8%; in assay [5], 14.8%; in [7] it was 16.6%. In addition, the growth in assay [19] was 22%; in [8], 45.4%; in [9], 88.1%; in assay [10] it was 23.9%; in assay [11] it was 62.1%; in assay [12], 3.82% (active). Further, the growth in assay [13] is 26.2%; in assay [14] it was 9.31% (active); in assay [15] it was 0.09% (active); in [20] it was 80.4%; in assay [16] it was 11.9%; in assay [17], 18.3%.

As for `O=S(=O)(NC1c2ccccc2C[C@H]1O)c1ccc(Cl)cc1Cl` (some centres not stated), the growth in assay [2] is 109%; in assay [18], 86.4%; in assay [3], 96.3%; in [4], 98.7%; in [5], 84.1%; in assay [6], 99.4%. Besides, the growth in [7] is 74.9%; in [19], 93.3%; in [8], 102%; in [9], 101%; in assay [10], 98.8%; in assay [11], 96.8%. Besides, the growth in [12] is 68.7%; in [13], 119%; in [14], 96.2%; in assay [15], 82.4%; in assay [20], 103%; in [16] it was 105%. The growth in assay [17] was 105%.

For `CC(=O)c1ccc(Nc2nc(SCC(C)C)nc(-c3ccc(F)cc3)c2C#N)cc1`, the growth in [2] is 107%; in [18], 125%; in [3], 112%; in assay [4] it was 104%; in [5] it was 108%; in assay [6] it was 101%. The growth in assay [7] was 108%; in [19] it was 112%; in [8] it was 108%; in [9], 109%; in assay [10], 114%; in [11] it was 110%. The growth in assay [12] is 115%; in [13], 123%; in assay [14] it was 104%; in [15] it was 115%; in assay [20] it was 117%; in assay [16], 107%. Also, in assay [17], the growth is 107%.

As for `c1cn2c(ccc3nc(-c4cn[nH]c4)c4c(c32)CCCC4)n1`, the growth is 62.4% in assay [2]; 40.5% in assay [18]; 75.5% in [3]; 56.1% in [4]; 48.3% in [5]; 87.6% in assay [6]. Further, the growth in assay [7] is 33.5%; in assay [19] it was 79%; in assay [8] it was 66%; in assay [9], -5.11% (active); in [10], 90.2%; in assay [12], 23%. Besides, the growth in assay [13] is 30.8%; in assay [14], 26.4%; in assay [15], 16.5%; in [20], -4.01% (active); in [16], 81.2%; in assay [17] it was 83.4%.

As to `Cn1cc(CNc2nc3ccc(OC/C(=C/F)CN)cc3o2)ccc1=O`, the growth in [2] is 111%; in [18], 110%; in assay [3] it was 98%; in assay [4], 106%; in assay [5], 107%; in [6], 104%. The growth is 95.1% in assay [7]; 98.2% in assay [19]; 99.4% in [8]; 114% in [9]; 98.4% in assay [10]; 99.8% in assay [11]. Also, the growth is 93.1% in assay [12]; 107% in [13]; 105% in [14]; 102% in assay [20]; 107% in [16]; 104% in [17].

Consider `COc1ccc(-n2c(SCc3nnc(NC(=O)c4ccc(Br)cc4)s3)nc3cc(OC)c(OC)cc3c2=O)cc1`, for which the growth in assay [2] is 104%; in [18] it was 93.4%; in assay [3], 89.6%; in assay [4], 86.3%; in assay [5], 87.9%; in [6], 91.8%. Moreover, the growth in assay [7] is 91.4%; in assay [19] it was 90.5%; in assay [8], 88.7%; in [10], 91.1%; in [11], 91%; in [12] it was 84.2%. In addition, the growth was 118% in assay [13]; 97.5% in assay [14]; 83.8% in assay [15]; 90.9% in assay [16]; 105% in [17].

`Fc1ccc(-c2cc3nc(C(Cl)Cl)nc(-c4ccco4)n3n2)cc1`: the growth in assay [2] is -13.4% (active); in assay [18], 55.7%; in assay [3], 0.644% (active); in assay [4], -9.36% (active); in assay [5], -19.2% (active); in assay [6] it was 95.9%. Further, the growth in assay [7] is 17.2%; in [19] it was 93.5%; in assay [8] it was -24.5% (active); in assay [9] it was 55.1%; in assay [10], -8.73% (active); in [11], 59.1%. For the same compound, the growth in assay [12] is -14.5% (active); in assay [13] it was -11.7% (active); in assay [14], -35.3% (active); in assay [15] it was -23.7% (active); in [20], -38.6% (active); in assay [16], 85.2%. Further, the growth in assay [17] was 59.7%.

Take `COc1cccc2c1CN(C(=O)c1ccc(O)c(C(=O)N3Cc4ccc(OCCC[P+](c5ccccc5)(c5ccccc5)c5ccccc5)cc4C3)c1)C2`: the growth was 100% in assay [2]; 80.9% in assay [18]; 28.3% in assay [3]; 53.6% in [4]; 71.7% in [5]; 35.7% in assay [6]. Moreover, the growth in assay [7] is 44.4%; in [19], 42.7%; in assay [8] it was 63.2%; in [9], 61.5%; in assay [10], 52.4%; in [11], 90.4%. The growth was 77.3% in assay [12]; 116% in assay [13]; 96.6% in [14]; 82.3% in [15]; 107% in [20]; 71.1% in assay [16]. Moreover, in [17], the growth was 93.6%.

For the compound `Nc1ccccc1NC(=O)c1ccc(NC(=O)C/C=C/c2cccnc2)cc1`, the growth in assay [2] was 18.1%; in [18] it was 44.6%; in assay [3], 39.4%; in assay [4] it was 21.5%; in assay [5], 36.9%; in assay [7] it was 15%. Besides, the growth in assay [19] is 20.3%; in [8], 0.0488% (active); in assay [9], 15.5%; in assay [10], 61.3%; in assay [11], 29.1%; in [12] it was 17.6%. Further, the growth was 28.9% in assay [13]; 47.1% in assay [14]; 45.1% in assay [15]; -16.4% (active) in assay [20]; 22.5% in [16]; 31.1% in assay [17].
